Screening data deposited in PubChem BioAssay by University of Kansas High Throughput Screening Laboratory.
Pf apPOL inh: Pf-apPOL DNA polymerase inhibition; inhibition, % at 10 µM; hit rate 0.25% among 210,000; Recombinant Pf-apPOL, molecular beacon fluorescence, 1.5 h
mHTT CaM bind: inhibitors of human mutant huntingtin-calmodulin interaction. AlphaScreen His-mHTT/GST-CaM binding, luminescence. inhibition, % at 15 µM. hit rate 3.6% among 190,000
Of the large screens only hits and unclear results are named; the others gave an inactive call; ! = not active in a repeat. This is one part of a sample in which hits are shown more often than they occur. Cut-off read from the data, not from the text of the source: active = inhibition above about 50%; inactive = the rest.

O=C(CN1C(=O)C(c2ccccc2)=NC12CCCCC2)Nc1ccc(F)c(Cl)c1	none
O=C(c1cc2cn(C3CCCC3)cc2s1)N1CCSCC1	none
COc1ccccc1N1CCN(S(=O)(=O)c2cc3c(s2)CCN(C(C)=O)C3)CC1	none
Cc1ccccc1/C=C1\C(=O)Nc2ccc(Br)cc21	mHTT CaM bind 97
Cc1nc(NCC(C)O)nc(NC2CCCCC2)c1[N+](=O)[O-] (stereo not drawn)	none
Cc1ccccc1C1CC(c2ccc(F)cc2)Nc2nc(N)nn21 (stereo not drawn)	none
CCCNC(=O)c1cc(C)n2nc(-c3ccccn3)cc2n1	none
CCc1cccc(NC(=O)c2oc(=O)c3ccccc3c2-c2ccccc2)c1	none
C#CC(C=CC)OC(=O)c1ccccc1C(=O)O (stereo not drawn)	Pf apPOL inh 53.3 (no result: mHTT CaM bind)
CC(C)n1c(=O)c(N2CCN(C(=O)c3cc(-c4ccccc4)n[nH]3)CC2)nc2ccncc21	mHTT CaM bind 50.3
COc1ccccc1-n1c(SCC(=O)Nc2cc(C)ccc2C)nc2c(c1=O)SCC2	none
O=C(CC1CCN(S(=O)(=O)c2ccc(Cl)s2)CC1)NCCCN1CCOCC1	none
O=C(Cc1ccccc1)NC(c1ccccc1Cl)c1ccc2cccnc2c1O (stereo not drawn)	mHTT CaM bind 100
NC(=O)CSc1nc2ccccc2nc1SCC(N)=O	none
COc1ccc2c(c1)c1nc(SCc3ccccc3)n(C)c(=O)c1n2C	none
N#CC1=C(N)N(c2ccc(Cl)cc2)C2=C(C(=O)CCC2)C1c1cc(Br)cs1 (stereo not drawn)	mHTT CaM bind 55
CC(=O)COc1ccc2c(c1)OC(=CC=Cc1ccccc1)C2=O	mHTT CaM bind 88
CCCOc1ccc(NC(=O)CC2SC(=N)NC2=O)cc1 (stereo not drawn)	none
O=C(c1cc2ccccc2[nH]1)N1CCC2(CC1)NC(=O)N(Cc1ccc(Cl)cc1)C2=O	mHTT CaM bind 99
O=C(c1cncc(Br)c1)N1CCC(c2nnc(-c3ccco3)s2)CC1	none
N#CC1=C(N)N(c2ccc(Br)cc2)C2=C(C(=O)CCC2)C1c1ccsc1 (stereo not drawn)	none
COc1cc(/C=C(\C#N)c2nn(-c3ccccc3)c(N)c2C#N)cc(OC)c1OC	none
CC/C(O)=C(/C#N)c1nc2ccccc2[nH]1	none
Cc1ccc(CNC(=O)C2CCN(c3nn4c(=O)c5c(nc4s3)CCCC5)CC2)cc1	mHTT CaM bind 89
COc1ccc(NC(=O)C[C@H]2C(=O)N(Cc3cccnc3)C[C@@H]2Cc2ccccc2)cc1	none
O=C(c1ccc(-c2cccnc2)nc1)N1CCCCC1	none
CC1(C)OC(=O)C(=Cc2ccc(-c3cccc(Cl)c3)o2)C(=O)O1	mHTT CaM bind 55
Cc1cccc(C2CCCN2C(=O)NCc2ccc(F)cc2)c1 (stereo not drawn)	none
COc1ccc(NS(=O)(=O)c2ccc3[nH]c4c(c3c2)CCCCC4)cc1	mHTT CaM bind 57
Cc1ccc(Cn2c(=O)c(CCC(=O)NCc3cccs3)nc3ccccc32)cc1	none
CCN(C)Cc1nc2scc(-c3ccccc3F)c2c(=O)[nH]1	none
Cc1ccc(S(=O)(=O)N2N=C(c3ccc(Br)cc3)CC2c2ccco2)cc1 (stereo not drawn)	none
Brc1ccc(-c2cc3n(c2)CCn2cccc2-3)cc1	mHTT CaM bind 84
CC(C)NC(=O)Nc1ccc2c(c1)CCN2S(C)(=O)=O	none
O=C1c2ccccc2C(=O)c2c1oc1c3c(ccc21)OCN(Cc1cccnc1)C3	mHTT CaM bind 94!
CC(C)C(=O)N1CCc2c(c(C(=O)NCc3ccc4c(c3)OCO4)nn2C)C1	none
O=C1/C(=C/c2cc([N+](=O)[O-])ccc2Cl)Sc2ccccc21	none
CC1C(=O)N(Cc2cn(CC3CCCCC3)nn2)CCS(=O)(=O)N1Cc1ccc(-c2ccc(F)cc2)cc1 (stereo not drawn)	mHTT CaM bind 58
COc1ccc(C(NC(C)=O)c2cc([N+](=O)[O-])c3cccnc3c2O)cc1 (stereo not drawn)	mHTT CaM bind 100
Cc1ccc2nc3c(N)c(Cl)cc4c3c(c2c1)-c1ccccc1C4=O	mHTT CaM bind 61
O=C1CC(C(=O)N2CCc3ccccc3C2)CN1CCc1c[nH]c2ccc(F)cc12 (stereo not drawn)	none
O=C(c1ccccn1)N1CC(c2nc(-c3cccc(Cl)c3)no2)C1	none
CC(=O)Nc1ccc(N=Cc2c(C)[nH]c3ccccc23)cc1	none
Cc1ccc(-c2nccn3cc(C(=O)N(C)C)nc23)cc1	none
O=C(CN1CCN(Cc2ccccc2)CC1)N1CCCc2c1c(=O)oc1ccc(O)cc21	mHTT CaM bind 57
Cc1cc2c(c(C)c1Br)C(c1ccc3c(c1)OCO3)CC(=O)O2 (stereo not drawn)	none
COc1ccc(S(=O)(=O)N2CC=C(c3cn(C)c4ncccc34)CC2)cc1Cl	none
CCCSc1nc2c(cnn2-c2ccc(C)c(C)c2)c(=O)[nH]1	none
COc1ccc(/C=C2/C(=O)N(c3ccc(Cl)c(Cl)c3)N=C2C)cc1OC	none
Cc1ccccc1-c1ccc2oc(C3CCCN3S(C)(=O)=O)nc2c1 (stereo not drawn)	mHTT CaM bind 90
CCOc1nn(CC)cc1C(=O)N1CCN(c2cccc(Cl)c2)CC1	mHTT CaM bind 90.8
CC(C)CC(C(=O)O)N1C(=O)c2ccc(F)cc2C1=O (stereo not drawn)	none
COc1ccc(C2CC(=O)Oc3c(C(C)C)ccc(C)c32)cc1 (stereo not drawn)	none
Cc1ccc(C(=O)CC(=O)c2ccccc2C)c(O)c1	none
Fc1ccc(N2CCN(c3nc(-c4ccc(Cl)cc4)cs3)CC2)cc1	none (no result: mHTT CaM bind)
CN(C)C(=O)c1cc2c(s1)CCC(C(=O)NCc1ccccc1Br)C2 (stereo not drawn)	none
O=C(Nc1c2c(nn1-c1ccccc1)CSC2)C1CC1	none
O=C(Nc1nnc(-c2ccco2)o1)C1c2ccccc2Oc2ccccc21	none
CCOc1ccccc1CNC(=O)c1cccc(C2CCCN(C(=O)NC(C)C)C2)c1 (stereo not drawn)	none
CCCCOc1ccccc1/C=C1\C(=O)Nc2ccc(Br)cc21	mHTT CaM bind 62
Cc1ccc(C2C(C#N)=C(N)Oc3c2ccc2cccnc32)cc1 (stereo not drawn)	mHTT CaM bind 58.3
Cc1ccc(C(Nc2ccccn2)c2ccc3cccnc3c2O)cc1 (stereo not drawn)	mHTT CaM bind 99.0
O=C(Cc1noc2ccccc12)Nc1cccc(-c2ccc(N3CCCC3)nn2)c1	mHTT CaM bind 67
Cc1ccc(C2CCCN2C(=O)Cc2ccc(F)cc2)cc1 (stereo not drawn)	none
COc1ccc(Cl)cc1CN1CCN(c2ccc(N3C(=O)CCCC3=O)cc2[N+](=O)[O-])CC1	mHTT CaM bind 73.0
O=C1CC(c2ccco2)Sc2nc(-c3ccc(F)cc3)nn21 (stereo not drawn)	mHTT CaM bind 100
COC[C@@H]1CCCN1c1ccc2c(c1)O[C@@H](COCc1ccccc1)CN([C@@H](C)c1ccccc1)S2(=O)=O	none
COCCNC(=O)c1ccccc1N(Cc1ccccc1)S(=O)(=O)c1ccccc1	none
CCN(CC)c1ccc(CN2CCN(c3ncccn3)CC2)cc1	none
Cc1ccc(SCC(=O)Nc2ccc(F)cc2)cc1	none (no result: mHTT CaM bind)
O=[N+]([O-])c1cccc2c1NC(c1ccc(Cl)cc1)C1CC=CC21 (stereo not drawn)	mHTT CaM bind 86.0
Cc1c(Cl)cccc1NC(=O)Cc1ccc(Br)cc1	none
CCN(C)C(=O)c1nnc(N2CCCCC2)c2ccccc12	none
Cc1nnsc1C(=O)Nc1ccc(CN2CCS(=O)(=O)CC2)cc1	none (no result: mHTT CaM bind)
O=C(c1ccc2c(c1)OCO2)N1CCC(CCOCc2ccccc2F)CC1	none
COc1cc2c(cc1OC)C(COc1ccc3c(C)cc(=O)oc3c1)N(C(=O)c1ccc(Cl)cc1)CC2 (stereo not drawn)	none
Cc1cccc(N2CCN(C(=O)c3c(C)sc4ccn(C)c(=O)c34)CC2)c1	none
COc1cccc(C2CC(C(F)(F)F)n3ncc(C(=O)NCc4ccc(F)cc4)c3N2)c1 (stereo not drawn)	mHTT CaM bind 64
